# PubChem BioAssay (NCATS)
# Results filed as inconclusive are left out. A number with no mark means an inactive call. The call rests on the fitted dose curve; in most records, active means well fitted curve in the direction sought with a large enough effect; inconclusive means small, poorly fitted or top-dose-only effect, or another doubt; inactive means no such curve, though single readings can be large; an effect the other way counts as inactive or inconclusive.
# Assay: qHTS for Inhibitors of Plasmodium falciparum (HB3) proliferation (AID 504318);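 further: 0% = DMSO vehicle and -100% = artemisinin control; nearly all actives have a fitted effect of over 60% in size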
# Details: P. falciparum HB3 in erythrocytes, SYBR Green DNA, 72 h; series mostly up to 7.21 µM; activity change, negative = inhibition: at the top concentration
# Summary of the method: (§1)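 Parasite growth measured as SYBR Green DNA fluorescence (ex 485, em 535 nm) after overnight lysis following 72 h culture at 37 °C, 0.3% parasitemia, 2.5% hematocrit. Values normalized against DMSO and 0.29 uM artemisinin controls, with plate-stack correction.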
row,SMILES,"activity change, negative = inhibition [%]"
1,C[C@@H]1C[C@](C)(C(=O)c2ccc3ccccc3c2)C=C1c1ccc2ccccc2c1,-3.81
2,COC(=O)[C@H]1[C@@H](C)N(Cc2ccccc2)C(=O)N[C@H]1c1ccccc1,-2.76
3,COCCN1C(=O)N[C@@H](c2cccc(F)c2)C(C(=O)OC)=C1C,3.95
4,COC(=O)C1=C(C(=O)OC)[C@@H]2N(C)c3ccc(OC)cc3[C@@]23C[C@@H](C(=O)OC)N(S(=O)(=O)c2ccc(OC)cc2)C3=N1,-9.81
5,C=CCN1c2ccccc2[C@]23C[C@@H](C(=O)OC)N(S(=O)(=O)c4cccs4)C2=NC(C(=O)OC)=C(C(=O)OC)[C@H]13,-6.07
6,COC(=O)[C@@H](NC(=O)N1CCc2nc(-c3ccccc3)c3c(c2C1)CO[C@@H](C)C3)C(C)C,-5.08
7,O=C(C=Cc1ccc2c(c1)OCO2)c1ccccc1,0.409
8,C=CCOC(=O)C(C(C)=O)[C@@H](NC(=O)OC)c1cccc(C(F)(F)F)c1 (stereo not given in full),-6.72
9,COC(=O)C[C@H]1c2ccccc2[C@H]2C(=C[C@@H](C)[C@H]3C(=O)N(O)C(=O)[C@H]32)N1C(=O)OC,-4.38
10,COC/C=C/C1=CC2=CC(=O)C(C)(OC(=O)c3cnc4ccccc4n3)C(=O)C2=CN1CCOC (stereo not given),1.44
11,C=CCNC(=O)N1CCc2nc(COc3ccccc3)c3c(c2C1)CO[C@@H](C)C3,-1.71
12,CC(C)CON=C1C[C@@H](O)[C@@H](O)[C@@H]2[C@H]3C(=O)N(C4CCCCC4)C(=O)[C@@H]3CC[C@H]12,-3.33
13,C=CCN1c2ccccc2[C@]23C[C@@H](C(=O)OC)N(S(=O)(=O)CCCC)C2=NC(C(=O)OC)=C(C(=O)OC)[C@H]13,-7.29
14,CCCCC1=CC2=CC(=O)C(C)(OC(=O)CC)C(=O)C2=CN1Cc1ccccc1 (stereo not given),-6.68
15,COC(=O)CCC(=O)OC1(C)C(=O)C=C2C=C(C3CC3)N(C3CC3)C=C2C1=O (stereo not given),-4.42
16,C=CCN1c2ccccc2[C@]23C[C@@H](C(=O)OC)N(C(=O)C4CCC4)C2=NC(C(=O)OC)=C(C(=O)OC)[C@H]13,-4.07
17,COC(=O)C1(C(=O)OC)CC(CO)C(=O)[C@@H]1c1ccccc1 (stereo not given in full),-11.4

# Assay: qHTS for Inhibitors of Plasmodium falciparum (CP250) proliferation (AID 504320);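 further: plate controls were DMSO vehicle for no effect and 0.29 µM artemisinin control for full effect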
# Details: P. falciparum CP250 in erythrocytes, SYBR Green DNA, 72 h; series mostly up to 6.7 µM; activity change, negative = inhibition: at the top concentration
# Summary of the method: as §1
row,SMILES,"activity change, negative = inhibition [%]"
1,C[C@@H]1C[C@](C)(C(=O)c2ccc3ccccc3c2)C=C1c1ccc2ccccc2c1,-3.33
2,O=C(NS(=O)(=O)c1ccc(F)cc1)O[C@@H]1C(=O)c2cc(Br)ccc2O[C@H]1c1ccc2c(c1)OCO2,-0.403
3,COC(=O)CCC(=O)OC1(C)C(=O)C2=CN(Cc3ccc(OC)cc3)C(c3ccc(OC)cc3)=CC2=C(Br)C1=O (stereo not given),-2.1
4,COC(=O)[C@H]1[C@@H](C)N(Cc2ccccc2)C(=O)N[C@H]1c1ccccc1,1.06
5,CCCCc1nc2c(c3c1C[C@H](C)OC3)CN(S(=O)(=O)c1ccc(Cl)c3nonc13)CC2,-5.58
6,COCCN1C(=O)N[C@@H](c2cccc(F)c2)C(C(=O)OC)=C1C,4.01
7,COC(=O)C1=C(C(=O)OC)[C@@H]2N(C)c3ccc(OC)cc3[C@@]23C[C@@H](C(=O)OC)N(S(=O)(=O)c2ccc(OC)cc2)C3=N1,3.47
8,C=CCN1c2ccccc2[C@]23C[C@@H](C(=O)OC)N(S(=O)(=O)c4cccs4)C2=NC(C(=O)OC)=C(C(=O)OC)[C@H]13,5.77
9,COC(=O)C1=C(C(=O)OC)[C@@H]2Nc3ccccc3[C@@]23C[C@@H](C(=O)OC)N(S(=O)(=O)c2cccs2)C3=N1,0.102
10,O=C(C=Cc1ccc2c(c1)OCO2)c1ccccc1,1.87
11,C=CCOC(=O)C(C(C)=O)[C@@H](NC(=O)OC)c1cccc(C(F)(F)F)c1 (stereo not given in full),-1.68
12,CC=Cc1cc2ccccc2c2c(C(=O)OC)c(C(=O)OC)c(C(=O)OC)n12,4.29
13,CCN1C(=O)[C@@H]2[C@H]3[C@H](O)[C@H](O)CC(=NO[C@@H](C)c4cc(-c5c(C)cc(C)cc5C)no4)[C@@H]3CC[C@H]2C1=O,6.67
14,CCCC[C@]12Cc3cc(OC)c(OC)cc3[C@H](O1)C1=C(O2)C(=O)c2ccccc2C1=O,-12.6
15,CC#CCN1c2ccccc2[C@]23C[C@@H](C(=O)OC)N(C(C)=O)C2=NC(C(=O)OC)=C(C(=O)OC)[C@H]13,1.26
16,COC(=O)C[C@H]1c2ccccc2[C@H]2C(=C[C@@H](C)[C@H]3C(=O)N(O)C(=O)[C@H]32)N1C(=O)OC,-1.51
17,COC(=O)[C@@]1(C=C2c3ccc(F)cc3[C@@H](OC)[C@@H]2C)[C@@H]2CC=C[C@@H]21,-3.35
18,COC/C=C/C1=CC2=CC(=O)C(C)(OC(=O)c3cnc4ccccc4n3)C(=O)C2=CN1CCOC (stereo not given),2.41
19,CCCCc1nc2c(c3c1C[C@H](C)OC3)CN(S(=O)(=O)c1ccc3c(c1)OCCN3C)CC2,4.76

row,SMILES,"activity change, negative = inhibition [%]"
1,CCOC(=O)CN1C(=O)N[C@@H](CCc2ccccc2)C(C(=O)OC)=C1C,1.26
2,COC(=O)CCCC1=CC2=C(c3ccccc3)C(=O)C(C)(OC(=O)C3CCCC3)C(=O)C2=CN1C1CCCC1 (stereo not given),-1.04
3,C=CCNC(=O)N1CCc2nc(COc3ccccc3)c3c(c2C1)CO[C@@H](C)C3,-1.95
4,CC1(C)O[C@@H]2[C@@H](O1)C(c1ccccc1)(c1ccccc1)OP(=O)(O)OC2(c1ccccc1)c1ccccc1,0.149
5,CC(C)CON=C1C[C@@H](O)[C@@H](O)[C@@H]2[C@H]3C(=O)N(C4CCCCC4)C(=O)[C@@H]3CC[C@H]12,-9.49
6,COC(=O)C1=C(C(=O)OC)[C@@H]2N(C)c3ccc(OC)cc3[C@@]23C[C@@H](C(=O)OC)N(C(C)=O)C3=N1,-2.83
7,C=CCN1c2ccccc2[C@]23C[C@@H](C(=O)OC)N(S(=O)(=O)CCCC)C2=NC(C(=O)OC)=C(C(=O)OC)[C@H]13,1.87
8,CCCCC1=CC2=CC(=O)C(C)(OC(=O)CC)C(=O)C2=CN1Cc1ccccc1 (stereo not given),5.11
9,COC(=O)CCC(=O)OC1(C)C(=O)C2=CN(CCCCO)C(c3ccc(OC)cc3)=CC2=C(Br)C1=O (stereo not given),-1.12
10,COC(=O)N1CCc2cc(OC)c(OC)cc2C1Cc1ccc(OC)cc1 (stereo not given),-1.67
11,C=C(C)C(=O)c1ccc2c(c1)OCO2,3.25
12,COC(=O)c1ccccc1S(=O)(=O)N1CCc2nc(COc3ccccc3)c3c(c2C1)CO[C@@H](C)C3,1.22
13,C=CCN1c2ccccc2[C@]23C[C@@H](C(=O)OC)N=C2NC(C(=O)OC)=C(C(=O)OC)[C@H]13,1.44
14,C[C@@H](c1ccccc1)N1C(=O)[C@@H]2[C@H]3[C@H](O)[C@H](O)CC(=NNC(=O)OCc4ccccc4)[C@@H]3CC[C@H]2C1=O,5.3
15,C=CCN1c2ccccc2[C@]23C[C@@H](C(=O)OC)N(C(=O)C4CCC4)C2=NC(C(=O)OC)=C(C(=O)OC)[C@H]13,4.44
16,C=C[C@@]1(C)CC[C@H](O)[C@H]2C(=O)CCC[C@H]21,6.1
17,C=CCN1c2ccccc2[C@]23C[C@@H](C(=O)OC)N(C(=O)COCc4ccccc4)C2=NC(C(=O)OC)=C(C(=O)OC)[C@H]13,-1.77
18,COC(=O)C1=C(C(=O)OC)[C@@H]2N(C)c3ccc(OC)cc3[C@@]23C[C@@H](C(=O)OC)N(S(=O)(=O)c2ccc4c(c2)OCCN4C)C3=N1,-2.91
19,COC(=O)C1(C(=O)OC)CC(CO)C(=O)[C@@H]1c1ccccc1 (stereo not given in full),-3.08
